# Data: article PMC4336329 (PLoS ONE, 2015)
# The campaign covered roughly 310,000 compounds. About 14,000 (4.5%) showed an effect of 50% or more. Effects have a minus sign here. What follows is part of a selection rich in strong results, with near analogues and random picks from the rest.
# Molecular target: human ether-à-go-go-related gene (hERG) potassium channel (human, UniProt Q12809)
# Test: primary screen, population patch clamp on CHO cells stably expressing hERG; higher = less effect of the substance
# 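Also: peak tail current of the secondary pulse compared with the same well before compound.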
# human ether-à-go-go-related gene (hERG) potassium channel, sequence (Q12809 whole entry, looked up): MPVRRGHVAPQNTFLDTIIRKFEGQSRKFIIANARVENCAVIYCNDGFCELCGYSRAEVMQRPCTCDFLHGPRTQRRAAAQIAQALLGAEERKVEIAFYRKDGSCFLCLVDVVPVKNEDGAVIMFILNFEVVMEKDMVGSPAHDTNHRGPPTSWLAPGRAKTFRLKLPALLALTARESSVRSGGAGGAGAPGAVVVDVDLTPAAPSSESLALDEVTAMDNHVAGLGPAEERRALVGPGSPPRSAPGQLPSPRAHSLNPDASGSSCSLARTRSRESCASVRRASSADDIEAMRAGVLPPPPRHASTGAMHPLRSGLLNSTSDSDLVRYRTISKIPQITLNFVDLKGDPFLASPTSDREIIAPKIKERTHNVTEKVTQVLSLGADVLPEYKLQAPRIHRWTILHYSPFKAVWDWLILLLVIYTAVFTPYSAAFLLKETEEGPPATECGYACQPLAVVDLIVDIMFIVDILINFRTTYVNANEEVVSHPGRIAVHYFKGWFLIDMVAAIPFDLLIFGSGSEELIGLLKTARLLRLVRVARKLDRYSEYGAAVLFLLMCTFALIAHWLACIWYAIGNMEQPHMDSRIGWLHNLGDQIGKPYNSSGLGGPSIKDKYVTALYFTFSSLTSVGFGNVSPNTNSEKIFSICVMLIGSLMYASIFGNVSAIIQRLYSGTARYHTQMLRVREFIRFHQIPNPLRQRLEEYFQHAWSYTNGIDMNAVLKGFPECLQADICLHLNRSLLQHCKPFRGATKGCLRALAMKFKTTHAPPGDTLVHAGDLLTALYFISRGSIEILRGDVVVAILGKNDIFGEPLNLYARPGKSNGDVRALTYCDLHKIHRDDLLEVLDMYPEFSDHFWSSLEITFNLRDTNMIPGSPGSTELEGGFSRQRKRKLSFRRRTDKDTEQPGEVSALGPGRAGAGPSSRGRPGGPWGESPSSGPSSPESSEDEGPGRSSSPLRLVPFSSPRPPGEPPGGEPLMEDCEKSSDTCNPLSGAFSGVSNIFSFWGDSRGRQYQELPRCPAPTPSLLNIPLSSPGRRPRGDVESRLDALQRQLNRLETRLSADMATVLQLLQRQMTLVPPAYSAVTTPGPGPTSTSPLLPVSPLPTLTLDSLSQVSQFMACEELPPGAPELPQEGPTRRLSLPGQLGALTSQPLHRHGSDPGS
row,Compound,"hERG current change (%, negative = inhibition) at 10uM [%]"
1,CCN(CC)S(=O)(=O)c1ccc(N2CCOCC2)c(NC(=O)c2ccccc2)c1,-25.6
2,Cc1csc(NC(=O)c2nc(-c3ccccc3)n(-c3ccccc3)n2)n1,-79.2
3,O=C(C1CCCCC1)N1CCN(c2ccccc2F)CC1,-7.04
4,CC(=O)c1sc(NC(=O)c2oc3ccc(F)cc3c2C)nc1C,0.318
5,O=C1CNC(=O)N1,13.6
6,O=C1N(c2ccccc2)C[C@@H]2C[C@@H](c3cccs3)N3CCC[C@@]123,-11.5
7,Cc1ccc2cc(CCNS(=O)(=O)c3ccc(F)cc3)c(=O)[nH]c2c1C,10.9
8,COC(=O)c1ccc(C(c2c(N)n(Cc3ccccc3)c(=O)n(C)c2=O)N2CCOCC2)cc1 (stereo not drawn),-57.9
9,CC1(C)Cc2ccccc2-c2nnc(SCC(=O)Nc3nc4ccccc4s3)n21,-74.4
10,O=C(O)c1cccc2c1NC(C(=O)O)C1CC(Sc3ccccc3[N+](=O)[O-])C(Cl)C21 (stereo not drawn),-0.458
11,COC(=O)C(Cc1ccccc1)NC(=O)c1ccc(C)cc1 (stereo not drawn),5.08
12,CN(CC(=O)Nc1ccccc1Cl)C(=O)COC(=O)CNC(=O)c1ccc(Br)o1,-61.4
13,O=C(CCn1cnnn1)Nc1cccc(F)c1,21.3
14,O=C(CC(c1ccccc1)c1cc(Cl)ccc1O)NCCN1CCOCC1 (stereo not drawn),-42.1
15,O=C(Nc1ccc(Cl)cc1)c1cccc(S(=O)(=O)Nc2ccccn2)c1,-6.23
16,Cn1c(SCc2nc(-c3ccccc3)no2)nnc1-c1cccs1,-2.11
17,CCOCc1nnc(NC(=O)CSCc2ccccc2)s1,-1.7
18,Brc1cccc(C=Nc2cccc3ncccc23)c1,7.37
19,Cc1csc(NC(=O)C(C)Oc2ccc(Cl)cc2C)n1 (stereo not drawn),-21
20,C=CCn1c(SCC(=O)NCCO)nc2sc(C)c(C)c2c1=O,11.6
21,Cc1nc2ccccc2n1CCOc1ccc([N+](=O)[O-])cc1,-73.8
22,CCCCNC(=O)Cn1cnc2sc(C)c(S(=O)(=O)N3CCN(c4ccccc4OC)CC3)c2c1=O,11.4
23,CC(C)Cn1c(N)c(C(=O)COC(=O)C2CC(=O)N(c3ccc4c(c3)OCCO4)C2)c(=O)n(C)c1=O (stereo not drawn),-52.6
24,O=C(Nc1cccc(F)c1)C1CCN(C(=O)c2ccco2)CC1,-26.4
25,CSc1nnc2c3ccccc3n(Cc3ccccc3)c2n1,25.8
26,COc1ccc(CN2CCC(n3nccc3NC(=O)C3CC3)CC2)c(OC)c1OC,-51.4
27,Cc1ccc(-c2nc(CS(=O)CC(=O)NCCN3CCCC3)c(C)o2)cc1 (stereo not drawn),-5.74
